Laboratory results published in PubChem BioAssay (NCATS).
Inconclusive results are not listed. Entries that show only a call come without a potency. A number with no mark means an inactive call. Calls of active or inactive are those of the source. The call rests on the fitted dose curve; in most records, active means well fitted cell-killing curve with a large enough effect; inconclusive means small, poorly fitted or top-dose-only effect, or effect the other way; inactive means no such curve, though single readings can be large or run the other way.

Columns and labels:
[1] = Viability qHTS for spleen associated tyrosine kinase inhibitor (SYKi) naive MV4-11 cells (AID 1963823); further: nearly all actives have a fitted effect of over 40% in size
In short: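 Seeding of 500 SYKi-naive MV4-11 cells per well onto pre-dispensed compounds preceded a 72 hr incubation at 37 C. Luminescent CellTiter-Glo signal, read after 10 min at room temperature, reflected viable cells.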

[2] = Viability qHTS for spleen associated tyrosine kinase inhibitor (SYKi) drug resistant MV4-11 cells (AID 1963824); further: nearly all actives have a fitted effect of over 35% in size
In short: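 SYK-inhibitor-resistant MV4-11 AML cells were seeded at 500 per well onto compound and cultured 72 hours (37 °C, 5% CO2). CellTiter-Glo was then added, and after 10 min at room temperature, luminescence gave viability.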
Potency means the concentration at half of the fitted maximal effect.

Structure (SMILES) | Potency [1] | Potency [2] | viability (% of control) [1] | viability, % of control [2]
COc1ccc(CNC(=O)c2cc(-c3cncc(C)c3)ncc2-c2nccs2)nc1OC | inactive | inactive |  | 
CC(=O)OC[C@]12[C@@H](OC(=O)c3ccoc3)C[C@@H]3[C@@H](OC(C)=O)[C@]1(OC3(C)C)[C@@](C)(O)C[C@H](OC(=O)c1ccoc1)[C@@H]2OC(=O)c1ccoc1 | inactive | inactive |  | 
C[C@@H]1C[C@H](O)/C=C/[C@H](O)[C@@H](O)CC(=O)O1 | inactive | inactive |  | 
Cc1sc2c(c1C)C(c1ccc(Cl)cc1)=N[C@H](CC(=O)NCCCCNC(=O)COc1cccc3c1C(=O)N([C@H]1CCC(=O)NC1=O)C3=O)c1nnc(C)n1-2 | 0.0461 µM (active) | 0.0461 µM (active) |  | 
Oc1ccc(Nc2nc(-c3ccc(Cl)cc3)cs2)cc1 | 5.8 µM (active) | 2.06 µM (active) |  | 
O=C(/C=C/c1ccc(O)cc1)OCC1=C[C@@H](O)[C@@H]2C=CO[C@@H](O[C@@H]3O[C@H](CO)[C@@H](O)[C@H](O)[C@H]3O)[C@H]12 | inactive | inactive |  | 
CCOc1ccc(-n2c([C@@H](C)N(Cc3cccnc3)C(=O)Cc3ccc(OC(F)(F)F)cc3)nc3ncccc3c2=O)cc1 | 18.4 µM (active) | 16.4 µM (active) |  | 
CC1=C(C(=O)Nc2cc(Cl)ccc2Cl)C(c2ccco2)C2=C(CCCC2=O)N1 (stereo unspecified) | 14.6 µM (active) | 16.4 µM (active) |  | 
CC(=O)c1c(O)cc(O[C@@H]2O[C@H](CO)[C@@H](O)[C@H](O)[C@H]2O)cc1O | inactive | inactive |  | 
CC1=C2CC(O)(C(C)(C)O)C(O[C@@H]3O[C@H](CO)[C@@H](O)[C@H](O)[C@H]3O)CC(C)C2CC1=O (stereo partly specified) | inactive | inactive |  | 
C=C1CC[C@@H](O)[C@]2(C)C[C@H]3OC(=O)C(=C)[C@H]3CC12 (stereo partly specified) | 14.6 µM (active) | 6.51 µM (active) |  | 
CC1=C2C(=O)C=C(CO[C@@H]3O[C@H](CO)[C@@H](O)[C@H](O)[C@H]3O)[C@@H]2[C@H]2OC(=O)[C@H](C)[C@@H]2[C@@H](O)C1 | inactive | inactive |  | 
CC(=O)O[C@H]1[C@H](C)[C@@H](O)[C@H]2[C@@H]1C=C(C(=O)O)[C@H]1C[C@@H]3[C@H]([C@H]21)[C@H]1C(=O)O[C@@H]2CC[C@@]3(C)O[C@]1(O)[C@@H]2C | inactive | inactive |  | 
C=C1C[C@]23C[C@H]1CC[C@H]2[C@@]1(C)CCC[C@@]2(C)C(=O)O[C@@H]([C@@H]3O)[C@@H]12 | inactive | 1.43 µM (active) |  | 
CN(CCCNC(=O)c1ccc2nc3c(c(Cl)c2c1)CCCC3)Cc1ccccc1 | 5.8 µM (active) | 8.2 µM (active) |  | 
Cc1cc(O)cc(O[C@@H]2O[C@H](CO)[C@@H](O)[C@H](O)[C@H]2O)c1 | inactive | inactive |  | 
CC1(C)CCC(C)(C)c2cc([C@@H](O)C(=O)Nc3ccc(C(=O)O)cc3F)ccc21 | 4.11 µM (active) | 5.17 µM (active) |  | 
CCOC(=O)c1c(C)nn(-c2cccc([N+](=O)[O-])c2)c1C | inactive | inactive |  | 
Cc1ccc(C)c(NC(=O)CNS(=O)(=O)c2ccc3[nH]c(=O)oc3c2)c1 | inactive | inactive |  | 
CCOC(=O)Nc1cc(-c2ccc(C)c(NS(C)(=O)=O)c2)nn2c(C)nnc12 | 0.651 µM (active) | 0.651 µM (active) |  | 
CCCc1[nH]nc2c1C(c1cc(Cl)cc(Cl)c1O)C(C#N)=C(N)O2 (stereo unspecified) | 16.4 µM (active) | 16.4 µM (active) |  | 
C=C(C)C(O)COc1ccc(CC(=O)O)cc1 (stereo unspecified) | inactive | inactive |  | 
CC1CCC2(C(=O)O)CCC3(C)C(=CCC4C5(C)CCC(O)C(C)(CO)C5CCC43C)C2C1(C)O (stereo unspecified) | inactive | inactive |  | 
Cc1cn(-c2cc(NC(=O)c3ccc(C)c(Nc4nccc(-c5cnccn5)n4)c3)cc(C(F)(F)F)c2)cn1 | inactive | inactive |  | 
COC(=O)c1cc(OC)c(O[C@@H]2O[C@@H](C)[C@H](O)[C@@H](O)[C@H]2O)c(OC)c1 | inactive | inactive |  | 
C[C@@H]1O[C@@H](O[C@H]2[C@@H]3C=CO[C@@H](O[C@@H]4O[C@H](CO)[C@@H](O)[C@H](O)[C@H]4O)[C@@H]3[C@@]3(CO)O[C@@H]23)[C@H](O)[C@H](OC(=O)/C=C/c2ccc(O)c(O)c2)[C@H]1O | inactive | inactive |  | 
CC(=O)OCC1=C[C@@H]2OC(=O)C3=CO[C@@H](O[C@@H]4O[C@H](CO)[C@@H](O)[C@H](O)[C@H]4O)[C@H]1[C@@H]32 | inactive | inactive |  | 

Structure (SMILES) | Potency [1] | Potency [2] | viability (% of control) [1] | viability, % of control [2]
C[C@@H]1O[C@@H](O[C@H]2[C@H](OC(=O)[C@]34CCC(C)(C)C[C@H]3C3=CCC5[C@@]6(C)C[C@@H](O)[C@@H](O)[C@@](C)(CO)C6[C@H](O)C[C@@]5(C)[C@]3(C)CC4)OC[C@H](O)[C@@H]2O)[C@H](O)[C@H](O)[C@H]1O[C@@H]1OC[C@@H](O)[C@H](O[C@H]2O[C@H](C)[C@@H](O)[C@H](O)[C@@H]2O)[C@H]1O (stereo partly specified) |  |  | 80.2% [at 9.25 µM] | 77.9% [at 9.25 µM]
CN1CCN(C(=O)c2ccc3cc(CCNc4ncnc5ccc(C#N)cc45)ccc3c2)CC1 | 0.92 µM (active) | 0.461 µM (active) |  | 
C=C1CC2C3(C)C(O)CC(=O)C(C)(C)C3C(OC(C)=O)C(OC(C)=O)C2(C)C2C(=O)OC(C)(C(=O)OC)C(=O)C12C (stereo unspecified) | inactive | inactive |  | 
C=C1C(=O)OC2/C=C(\CO)CC/C=C(\C=O)CC(OC(=O)CC(C)C)C12 (stereo unspecified) | 2.27 µM (active) | 2.02 µM (active) |  | 
OC[C@H]1O[C@@H](OCCc2ccc(O)cc2)[C@H](O)[C@@H](O)[C@@H]1O | inactive | inactive |  | 
CC(C)(O)c1ccc2c(c1)C(O)CC1C(C)(C(=O)O)CCCC21C (stereo unspecified) | inactive | inactive |  | 
CC(C)[C@@](O)(c1ccc2cc(OC(F)F)c(OC(F)F)cc2c1)c1cn[nH]n1 | 18.4 µM (active) | 20.6 µM (active) |  | 
CC1(C)CC[C@]2(C(=O)O[C@@H]3O[C@H](CO)[C@@H](O)[C@H](O)[C@H]3O)CC[C@]3(C)C(=CCC4[C@@]5(C)C[C@@H](O)[C@H](O)[C@](C)(C=O)C5CC[C@]43C)[C@@H]2[C@@H]1O (stereo partly specified) | inactive | inactive |  | 
CC(C)[C@@H](C)/C=C/[C@@H](C)[C@H]1CC[C@H]2C3=CC=C4C[C@@H](O)CC[C@]4(C)[C@H]3CC[C@]12C | inactive | inactive |  | 
CC1OC(OC2C(O)C(C(=O)O)OC(OC3CCC4(C)C(CCC5(C)C4C=CC4=C6CC(C)(C)CC(O)C6(C)CCC45C)C3(C)C)C2OC2OCC(O)C(O)C2O)C(O)C(O)C1O (stereo unspecified) |  |  | 89.1% [at 9.25 µM] | 97.4% [at 9.25 µM]
CC1=CC(=O)C(C(C)C)=C/C1=N/OC(=O)c1ccccc1C | 5.17 µM (active) | 4.61 µM (active) |  | 
O=C1NCCSc2c1sc1ccc(O)cc21 | 2.59 µM (active) | 2.91 µM (active) |  | 
C[C@H]1CC[C@@H]2N(C1)C[C@@H]1[C@H]([C@@H](O)[C@H](O)[C@]3(O)[C@H]1C[C@@]14OC5(O)[C@@H](C[C@@H](O)[C@@H]31)[C@]4(C)CC[C@@H]5O)[C@]2(C)O | inactive | inactive |  | 
CN[C@H](CC(C)C)C(=O)N[C@H]1C(=O)N[C@@H](CC(N)=O)C(=O)N[C@H]2C(=O)N[C@H]3C(=O)N[C@H](C(=O)N[C@H](C(=O)O)c4cc(O)cc(O)c4-c4cc3ccc4O)[C@H](O[C@H]3C[C@](C)(N)[C@@H](O)[C@H](C)O3)c3ccc(c(Cl)c3)Oc3cc2cc(c3O[C@@H]2O[C@H](CO)[C@@H](O)[C@H](O)[C@H]2O[C@H]2C[C@](C)(NCc3ccc(-c4ccc(Cl)cc4)cc3)[C@@H](O)[C@H](C)O2)Oc2ccc(cc2Cl)[C@H]1O | inactive | inactive |  | 
COC(=O)C12CCC(C)C(C)C1C1=CCC3C4(C)CCC(OC(C)=O)C(C)(C)C4CCC3(C)C1(C)CC2 (stereo unspecified) | inactive | inactive |  | 
CC(=O)OCC(Cc1ccccc1)NC(=O)C(Cc1ccccc1)NC(=O)c1ccccc1 (stereo unspecified) | inactive | inactive |  | 
CC(=C\C(C)O)/C=C(\C)C(=O)CC1CC(CC(N)=O)CC(=O)O1 (stereo unspecified) | inactive | inactive |  | 
C=C1[C@H]2CC[C@]3(O)[C@@](CC[C@@H]4[C@](C)(C(=O)O)CCC[C@]43C)(C2)[C@H]1OC(=O)/C(C)=C\C | inactive | inactive |  | 
CC(C)c1ccc(NC(=O)c2cccs2)c(-c2nc3ccccc3[nH]c2=O)c1 | 8.2 µM (active) | 11.6 µM (active) |  | 
Cc1nnsc1C(=O)Nc1ccc(-n2nc(C(F)(F)F)cc2C(F)(F)F)cc1 | 18.4 µM (active) | 16.4 µM (active) |  | 
COc1c2ccoc2cc2oc(CO[C@@H]3O[C@H](CO)[C@@H](O)[C@H](O)[C@H]3O)cc(=O)c12 | inactive | inactive |  | 
COc1cc(O)cc2c1C(=O)OC(C)C2 (stereo unspecified) | inactive | inactive |  | 
COc1ccc(C(=O)O[C@H]2C=COC=C3C=C4C(=O)N(C)C(=S)C(=O)N4[C@@H]32)cc1Oc1cc(C=O)ccc1O | 2.82 µM (active) | 2.24 µM (active) |  | 
CSCC1OC(n2cnc3c(=O)[nH]cnc32)C(O)C1O (stereo unspecified) | inactive | inactive |  | 
Nc1ccc(-c2ccnc(NCCCNC(=O)c3c(Cl)cccc3Cl)n2)cc1 | 1.3 µM (active) | 1.3 µM (active) |  | 
O=C(Nc1ccc(C(O)(C(F)(F)F)C(F)(F)F)cc1)c1ccc(C(F)(F)F)cc1 | 1.84 µM (active) | 1.84 µM (active) |  | 
